According to PubChem BioAssay AID1159580 (chemical genetic matrix, 2015):
“And” between values parts separate entries of the source, which are not always exact repeats. Identical values can stand only once. About 2,000 (36%) of roughly 5,500 compounds were called active. About 18% were inconclusive and are not listed. This is one part of the list. Values without a mark were called inactive. Cut-off read from the data, not from the text of the source: active = normalized growth mostly below about 0.91 (no sharp cut-off); inconclusive = no clear call, values can overlap the other calls; inactive = mostly above about 0.92.

Assay: chemical genetic growth profiling, strain panel (AID 1159580);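 note: tested at 20 µM; growth read once vehicle control cultures reached saturation at 30 °C; 1 = growth at the plate median or of vehicle wells; lower values mean less growth of the strain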
Details: S. cerevisiae deletion strains, growth OD

COc1c2ccoc2cc2oc(=O)ccc12
normalized growth (locus YAL021C, strain ccr4, active compounds read low): 0.957 | normalized growth (locus YAL026C, strain drs2, active compounds read low): 0.936 | normalized growth (locus YAL030W, strain snc1, active compounds read low): 0.993 | normalized growth (locus YBL061C, strain skt5, active compounds read low): 0.971 | normalized growth (locus YBR009C, strain hhf1, active compounds read low): 0.886 (active) | normalized growth (locus YBR021W, strain FUR4, active compounds read low): 1.1 | normalized growth (locus YBR023C, strain chs3, active compounds read low): 0.968 | normalized growth (locus YBR171W, strain sec66, active compounds read low): 0.954 | normalized growth (locus YBR229C, strain ROT2, active compounds read low): 0.967 | normalized growth (locus YBR231C, strain swc5, active compounds read low): 0.872 (active) | normalized growth (locus YBR279W, strain paf1, active compounds read low): 0.974 | normalized growth (locus YCL011C, strain gbp2, active compounds read low): 0.942 | normalized growth (locus YCL016C, strain dcc1, active compounds read low): 0.959 | normalized growth (locus YCL029C, strain bik1, active compounds read low): 0.647 (active) | normalized growth (locus YCL061C, strain MRC1, active compounds read low): 0.97 | normalized growth (locus YCL069W, strain vba3, active compounds read low): 0.968 | normalized growth (locus YCR088W, strain abp1, active compounds read low): 0.987 | normalized growth (locus YDL005C, strain med2, active compounds read low): 0.996 | normalized growth (locus YDL035C, strain GPR1, active compounds read low): 0.734 (active) | normalized growth (locus YDL040C, strain nat1, active compounds read low): 0.992 | normalized growth (locus YDL074C, strain BRE1, active compounds read low): 0.544 (active) | normalized growth (locus YDL101C, strain DUN1, active compounds read low): 0.613 (active) | normalized growth (locus YDL134C, strain PPH21, active compounds read low): 0.703 (active) | normalized growth (locus YDL185W, strain tfp1, active compounds read low): 0.911 | normalized growth (locus YDL192W, strain arf1, active compounds read low): 0.674 (active) | normalized growth (locus YDR001C, strain nth1, active compounds read low): 0.976 | normalized growth (locus YDR069C, strain doa4, active compounds read low): 0.96 | normalized growth (locus YDR101C, strain arx1, active compounds read low): 0.741 (active) | normalized growth (locus YDR137W, strain rgp1, active compounds read low): 1.16 [resistant] (active) | normalized growth (locus YDR159W, strain sac3, active compounds read low): 1.04 | normalized growth (locus YDR162C, strain NBP2, active compounds read low): 0.617 (active) | normalized growth (locus YDR195W, strain ref2): 1.38 [resistant] (active) | normalized growth (locus YDR297W, strain sur2, active compounds read low): 0.99 | normalized growth (locus YDR318W, strain mcm21, active compounds read low): 0.699 (active) | normalized growth (locus YDR335W, strain msn5, active compounds read low): 0.953 | normalized growth (locus YDR388W, active compounds read low): 0.814 (active) | normalized growth (locus YDR392W, strain spt3, active compounds read low): 0.761 | normalized growth (locus YDR502C, strain sam2, active compounds read low): 0.791 (active) | normalized growth (locus YEL003W, strain gim4, active compounds read low): 0.96 | normalized growth (locus YEL037C, strain rad23, active compounds read low): 0.942 | normalized growth (locus YEL061C, strain CIN8 (second series), active compounds read low): 0.958 | normalized growth (locus YER015W, strain faa2, active compounds read low): 0.981 | normalized growth (locus YER016W, strain bim1, active compounds read low): 0.973 | normalized growth (locus YER110C, active compounds read low): 0.863 (active) | normalized growth (locus YER111C, strain swi4, active compounds read low): 0.975 | normalized growth (locus YER155C, strain BEM2 (second series), active compounds read low): 0.653 (active) | normalized growth (locus YER155C, strain BEM2, active compounds read low): 0.904 (active) | normalized growth (locus YER167W, strain BCK2, active compounds read low): 0.885 (active) | normalized growth (locus YFR010W, strain ubp6, active compounds read low): 0.936 | normalized growth (locus YGL078C, strain dbp3, active compounds read low): 0.91 (active) | normalized growth (locus YGL086W, strain mad1, active compounds read low): 0.719 (active) | normalized growth (locus YGL167C, strain pmr1, active compounds read low): 0.981 | normalized growth (locus YGL173C, strain kem1, active compounds read low): 0.96 | normalized growth (locus YGL227W, strain vid30, active compounds read low): 0.976 | normalized growth (locus YGL240W, strain doc1, active compounds read low): 0.896 | normalized growth (locus YGL248W, strain PDE1, active compounds read low): 0.718 (active) | normalized growth (locus YGL253W, strain hxk2, active compounds read low): 0.903 (active) | normalized growth (locus YGR078C, strain PAC10, active compounds read low): 0.706 (active) | normalized growth (locus YGR135W, strain pre9, active compounds read low): 0.688 (active) | normalized growth (locus YGR229C, strain SMI1, active compounds read low): 0.839 | normalized growth (locus YGR252W, strain gcn5, active compounds read low): 0.554 (active) | normalized growth (locus YHR013C, strain ard1, active compounds read low): 0.856 | normalized growth (locus YHR027C, strain rpn1, active compounds read low): 0.983 | normalized growth (locus YHR030C, strain SLT2, active compounds read low): 0.729 (active) and 0.802 (active) | normalized growth (locus YHR079C, strain IRE1 (second series), active compounds read low): 0.854 (active) | normalized growth (locus YHR079C, strain IRE1, active compounds read low): 0.801 (active) | normalized growth (locus YHR094C, strain hxt1, active compounds read low): 0.922 (active) | normalized growth (locus YHR129C, strain ARP1, active compounds read low): 0.863 (active) | normalized growth (locus YHR142W, strain chs7, active compounds read low): 0.826 (active) | normalized growth (locus YHR200W, strain rpn10, active compounds read low): 0.636 (active) | normalized growth (locus YIL066C, strain RNR3, active compounds read low): 0.805 (active) | normalized growth (locus YIL073C, strain SPO22, active compounds read low): 0.757 | normalized growth (locus YIL125W, strain kgd1, active compounds read low): 0.869 (active) | normalized growth (locus YIR030C, strain dcg1, active compounds read low): 0.818 (active) | normalized growth (locus YJL092W, strain hpr5, active compounds read low): 0.976 | normalized growth (locus YJL095W, strain BCK1 (second series), active compounds read low): 0.966 | normalized growth (locus YJL095W, strain BCK1, active compounds read low): 0.337 (active) and 0.817 (active) | normalized growth (locus YJL115W, strain asf1, active compounds read low): 0.967 | normalized growth (locus YJL129C, strain trk1, active compounds read low): 1.09 | normalized growth (locus YJL134W, strain LCB3, active compounds read low): 0.957 | normalized growth (locus YJL154C, strain vps35, active compounds read low): 0.977 | normalized growth (locus YJL164C, strain tpk1, active compounds read low): 0.937 | normalized growth (locus YJL166W, strain qcr8, active compounds read low): 0.91 | normalized growth (locus YJL168C, strain set2, active compounds read low): 0.958 | normalized growth (locus YJL187C, strain SWE1 (second series), active compounds read low): 0.766 (active) | normalized growth (locus YJL187C, strain SWE1, active compounds read low): 1 | normalized growth (locus YJR066W, strain TOR1, active compounds read low): 0.829 | normalized growth (locus YKL009W, strain mrt4, active compounds read low): 0.914 | normalized growth (locus YKL068W, active compounds read low): 0.973 | normalized growth (locus YKL085W, strain MDH1 (second series), active compounds read low): 0.915 (active) | normalized growth (locus YKL085W, strain MDH1, active compounds read low): 0.915 (active) | normalized growth (locus YKL160W, strain elf1, active compounds read low): 0.902 (active) | normalized growth (locus YKL190W, strain CNB1, active compounds read low): 0.898 (active) | normalized growth (locus YKR001C, strain vps1, active compounds read low): 0.44 (active) | normalized growth (locus YKR026C, strain gcn3, active compounds read low): 0.951 | normalized growth (locus YKR091W, strain srl3, active compounds read low): 0.996 | normalized growth (locus YLL001W, strain dnm1, active compounds read low): 0.977 | normalized growth (locus YLL026W, active compounds read low): 0.98 | normalized growth (locus YLL041C, strain sdh2, active compounds read low): 0.992 | normalized growth (locus YLR027C, strain aat2, active compounds read low): 0.971 | normalized growth (locus YLR039C, strain RIC1, active compounds read low): 0.906 | normalized growth (locus YLR058C, strain SHM2, active compounds read low): 0.783 (active) | normalized growth (locus YLR102C, strain apc9, active compounds read low): 0.929 | normalized growth (locus YLR113W, strain HOG1, active compounds read low): 0.948 | normalized growth (locus YLR221C, strain rsa3, active compounds read low): 0.941 | normalized growth (locus YLR258W, strain gsy2, active compounds read low): 0.975 | normalized growth (locus YLR262C, strain YPT6 (second series), active compounds read low): 1.09 | normalized growth (locus YLR268W, strain sec22, active compounds read low): 0.71 (active) | normalized growth (locus YLR320W, strain mms22, active compounds read low): 0.887 | normalized growth (locus YLR342W, strain FKS1, active compounds read low): 1.01 | normalized growth (locus YLR357W, strain rsc2, active compounds read low): 1.13 | normalized growth (locus YLR370C, strain arc18, active compounds read low): 0.969 | normalized growth (locus YLR371W, strain rom2, active compounds read low): 0.573 (active) | normalized growth (locus YLR384C, strain iki3, active compounds read low): 0.956 | normalized growth (locus YLR418C, strain cdc73, active compounds read low): 0.494 (active) | normalized growth (locus YML016C, strain PPZ1, active compounds read low): 0.809 (active) | normalized growth (locus YML032C, strain rad52, active compounds read low): 0.411 (active) | normalized growth (locus YML120C, strain ndi1, active compounds read low): 0.901 (active) | normalized growth (locus YML124C, strain tub3, active compounds read low): 0.872 (active) | normalized growth (locus YMR058W, strain fet3, active compounds read low): 0.953 | normalized growth (locus YMR078C, strain ctf18, active compounds read low): 0.878 (active) | normalized growth (locus YMR125W, strain sto1, active compounds read low): 1.03 | normalized growth (locus YMR129W, active compounds read low): 0.977 | normalized growth (locus YMR205C, strain PFK2, active compounds read low): 1.03 | normalized growth (locus YMR223W, strain ubp8, active compounds read low): 0.764 (active) | normalized growth (locus YMR231W, strain pep5, active compounds read low): 0.983 | normalized growth (locus YMR307W, strain GAS1, active compounds read low): 0.974 | normalized growth (locus YNL067W, strain RPL9B, active compounds read low): 0.791 (active) | normalized growth (locus YNL071W, strain lat1, active compounds read low): 0.972 | normalized growth (locus YNL183C, strain NPR1, active compounds read low): 0.858 | normalized growth (locus YNL209W, strain ssb2, active compounds read low): 0.976 | normalized growth (locus YNL233W, strain BNI4, active compounds read low): 0.74 (active) | normalized growth (locus YNL248C, strain rpa49, active compounds read low): 0.575 (active) | normalized growth (locus YNL250W, strain rad50, active compounds read low): 0.856 (active) | normalized growth (locus YNL271C, strain bni1, active compounds read low): 0.858 (active) | normalized growth (locus YNL298W, strain CLA4, active compounds read low): 0.77 (active) | normalized growth (locus YNL307C, strain MCK1, active compounds read low): 0.666 (active) | normalized growth (locus YNL322C, strain KRE1 (second series), active compounds read low): 1.02 | normalized growth (locus YNR049C, strain mso1, active compounds read low): 0.991 | normalized growth (locus YNR052C, strain pop2, active compounds read low): 0.737 (active) | normalized growth (locus YOL006C, strain TOP1, active compounds read low): 0.419 (active) | normalized growth (locus YOL012C, strain htz1): 0.31 | normalized growth (locus YOL147C, strain pex11, active compounds read low): 0.757 (active) | normalized growth (locus YOR001W, strain rrp6, active compounds read low): 0.87 (active) | normalized growth (locus YOR061W, strain CKA2, active compounds read low): 0.872 (active) | normalized growth (locus YOR069W, strain VPS5, active compounds read low): 0.852 (active) | normalized growth (locus YOR070C, strain gyp1, active compounds read low): 0.979 | normalized growth (locus YOR080W, strain dia2, active compounds read low): 0.979 | normalized growth (locus YOR083W, strain WHI5, active compounds read low): 0.799 (active) | normalized growth (locus YOR106W, strain vam3, active compounds read low): 0.854 (active) | normalized growth (locus YOR136W, strain idh2, active compounds read low): 0.888 (active) | normalized growth (locus YOR144C, strain elg1, active compounds read low): 0.852 (active) | normalized growth (locus YOR184W, strain ser1, active compounds read low): 0.46 (active) | normalized growth (locus YOR231W, strain MKK1, active compounds read low): 0.83 (active) | normalized growth (locus YOR265W, strain rbl2, active compounds read low): 0.989 | normalized growth (locus YOR270C, strain vph1, active compounds read low): 0.751 (active) | normalized growth (locus YOR290C, strain snf2, active compounds read low): 0.877 | normalized growth (locus YOR316C, strain cot1, active compounds read low): 0.975 | normalized growth (locus YPL051W, strain arl3, active compounds read low): 0.91 (active) | normalized growth (locus YPL078C, strain atp4, active compounds read low): 0.893 | normalized growth (locus YPL106C, strain sse1, active compounds read low): 0.78 (active) | normalized growth (locus YPL240C, strain hsp82, active compounds read low): 0.973 | normalized growth (locus YPL256C, strain CLN2, active compounds read low): 0.907 | normalized growth (locus YPR119W, strain clb2, active compounds read low): 0.964 | normalized growth (locus YPR141C, strain kar3, active compounds read low): 0.997 | normalized growth (locus YPR163C, strain tif3, active compounds read low): 0.672 (active) | normalized growth (locus YPR167C, strain met16, active compounds read low): 0.775 (active) | normalized growth (strain wtn01, active compounds read low): 0.731 (active)
